Screening results: PubChem, National Center for Advancing Translational Sciences (NCATS)
In the library only some 3% were active in any assay of this set; here they are far more common.
15-hLO inh = qHTS Assay for Inhibitors of 15-hLO (15-human lipoxygenase) | Polyunsaturated fatty acid lipoxygenase ALOX15 (Homo sapiens), P16050 | purified 15hLO-1, xylenol orange hydroperoxide absorbance | Potency, µM (series often up to 57.1 µM), inactives show at the highest dose activity change, negative = inhibition, hits mostly inhibitors | hit rate 1.4% among 74,000; also: % is scaled to controls: 0 for no effect and ±100 for the full control effect; nearly all actives have a fitted effect of over 55% in size
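Readout: Fe(III)-xylenol orange absorbance, 573-to-405 nm ratio as reaction progress. Enzyme 40 nM purified human 15hLO-1, substrate 50 uM arachidonic acid, 6 min RT after 15 min compound preincubation; Hepes pH 7.5 buffer with Triton X-100.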
Caspase-7 inhib = qHTS Assay for Allosteric/Competitive Inhibitors of Caspase-7; AID 889, 2007; recombinant caspase-7, Ac-DEVD-AFC fluorescence rate; P55210; Potency, µM (top dose mostly 57.5 µM), without a hit: at the top dose activity change, negative = inhibition, most hits filed as inhibitors; hit rate 0.02% among 75,000; active = well fitted inhibition curve with a large enough effect in the main read-out, with a control signal flat, not every such curve was filed as active; inconclusive = small, poorly fitted or top-dose-only effect, or a change in a side signal; also: % of control where 0% means no effect
Casp1 inh = qHTS Assay for Allosteric/Competitive Inhibitors of Caspase-1 | Caspase-1 enzyme, Ac-WEHD-AFC fluorogenic rate | Potency, µM (titrated, usually from 57.5 µM), for inactives: at the highest dose activity change, negative = inhibition, hits mostly inhibitors | hit rate 0.03% among 75,000 | AID 900, 2007;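 also: plate controls were vehicle for no effect and no substrate for full effect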
TSHR ag = qHTS Assay for Agonists of the Thyroid Stimulating Hormone Receptor | Thyrotropin receptor (Homo sapiens), P16473 | HEK293-CNG-TSHR cells (CNG channel as cAMP sensor), membrane potential dye, cAMP | Potency, µM (top dose mostly 57.1 µM), without a hit: top-dose activation, actives largely listed as activators | hit rate 0.48% among 73,000; active = well fitted activation curve with a large enough effect in the main read-out, with a control signal flat, not every such curve was filed as active; inconclusive = small, poorly fitted or top-dose-only effect, or a change in a side signal; inactive = no such curve, though single readings can be large or run the other way; % of control where 0% means no effect;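 also: the control signal comes from parental cells without the receptor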
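cAMP rise detected as CNG-channel membrane depolarization by fluorescent dye (emission 590 nm), 30 min after compound, following 60 min dye loading containing 100 uM RO 20-1724 at room temperature. Cells: TSHR/CNG HEK 293, with parental CNG HEK 293 as control.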
HEK293 cAMP cs = qHTS Assay for Agonists of the Thyroid Stimulating Hormone Receptor: Activators of Intracellular cAMP Concentrations in Parental HEK 293 | parental HEK293 CNG cAMP sensor, membrane potential fluorescence | Potency, µM (doses to about 57.1 µM), inactives show at the highest dose activation, actives largely listed as activators | hit rate 2.5% among 73,000 | AID 938, 2007; also: % of control where 0% means no effect; nearly all actives have a fitted effect of over 55% in size
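Parental HEK 293 cells stably expressing a modified CNG channel (no TSHR) report cAMP rise as membrane depolarization. Membrane potential dye with 100 uM RO 20-1724 was loaded for 60 min at room temperature, then compound added for 30 min; fluorescence read at 590 nm.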
15-hLO-2 inh = qHTS Assay for Inhibitors of 15-hLO-2 (15-human lipoxygenase 2); Polyunsaturated fatty acid lipoxygenase ALOX15B (Homo sapiens), O15296; AID 881, 2007; purified 15hLO-2, xylenol orange hydroperoxide absorbance; Potency, µM (doses to about 57.1 µM), without a hit: top-dose activity change, negative = inhibition, most hits filed as inhibitors; hit rate 0.56% among 110,000; also: % is scaled to controls: 0 for no effect and ±100 for the full control effect; nearly all actives have a fitted effect of over 60% in size
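Read-out: hydroperoxide product oxidises ferrous iron, measured as xylenol orange complex via the 573-to-405 nm absorbance ratio after 30 min. Reaction: 50 nM enzyme, 15 min compound preincubation, 45 uM arachidonic acid, 90 min RT, Hepes pH 7.5 with Triton X-100.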
An asterisk follows results filed as active; ? = inconclusive; . = not tested or not shown; [ ] = remark or other dose. Unless noted, calls follow the shape of the dose curve; as a rule, active = well fitted curve in the direction sought with a large enough effect; inconclusive = small, poorly fitted or top-dose-only effect, or another doubt; inactive = no such curve, though single readings can be large; an effect the other way counts as inactive or inconclusive. Potency is read from the fitted curve at half-maximal effect.

SMILES	15-hLO inh	Caspase-7 inhib	Casp1 inh	TSHR ag	HEK293 cAMP cs	15-hLO-2 inh
C1CCC(c2nn3c(-c4n[nH]c5c4CCC5)nnc3s2)CC1	6%	-11%	-2%	?	32µM*	-5%
CCOc1cc(CN2CCN(c3cccc(C(F)(F)F)c3)CC2)ccc1O	-12%	-1%	-2%	15%	28%	32%
Nc1nc(-c2ccco2)c(-c2ccco2)s1	20µM*	?	?	-5%	-3%	-22%
CSc1nc(N(CCO)CCO)c2sc3nc(-c4ccco4)c4c(c3c2n1)CCC4	-11%	-5%	-5%	?	25µM*	?
O=c1cc(-c2cccc(O)c2)oc2c(O)c(O)ccc12	?	-2%	-1%	-14%	-27%	-27%
COc1ccccc1-c1nnc2sc(-c3ccc(N(C)C)cc3)nn12	-10%	-20%	-13%	.	26%	.
O=C1C[C@H]2OCC=C3CN4CC[C@@]5(C(=O)O)[C@H](N1)[C@H]2[C@H]3C[C@H]45	10%[11.4 µM]	0%[11.5 µM]	-4%[11.5 µM]	1%[11.4 µM]	-6%[11.4 µM]	-3%[11.4 µM]
CN1CCc2cc(Cl)c(O)cc2[C@H](c2ccccc2)C1	-5%	0%	-2%	.	20%	8%
CC(=O)N1CCc2cc(S(=O)(=O)NC(CC(C)C)C(=O)Nc3ccc4c(c3)OCCO4)ccc21 (stereo not drawn)	-4%	0%	0%	1%	-3%	-3%
COCC(=O)N1CCC2(CC1)CN(c1ccccn1)C2	8%	1%	-3%	?	16µM*	-6%
COc1ccccc1C[C@@H](Cc1nc2ccccc2[nH]1)c1nc2ccccc2[nH]1	.	.	.	.	29%	.
O=C1c2ccccc2C(Cc2ccnc(F)c2)(Cc2ccnc(F)c2)c2ccccc21	?	1%	-1%	?	0.25µM*	-2%
Cc1ccc2nc3c(cc2c1)CN(Cc1ccco1)C(=NCC1CCCO1)S3 (stereo not drawn)	-29%	-2%	-6%	?	?	-20%
CCCC(=O)c1c[nH]c(C(=O)NCCCN2CCOCC2)c1	.	.	.	.	.	0%
Cc1cccc(-n2nnnc2SC(C)C(=O)NCCC2=CCCCC2)c1 (stereo not drawn)	?	-5%	-6%	?	13µM*	-8%
O=C(Oc1ccccc1)N1CCC2(CC1)CCN(c1ccccn1)CC2	-22%	-4%	-4%	?	13µM*	21%
CCOC(=O)c1sc(NC(=O)CSc2nnnn2-c2ccccc2)nc1C	-5%[11.4 µM]	-2%	-5%	19%[11.4 µM]	16%[11.4 µM]	-3%
CCNC(=O)CSc1nnc(-c2cccc(S(=O)(=O)N(CC)CC)c2)n1CCc1ccccc1	.	.	.	.	.	0%
CCCC[C@@H]1C[C@H]1C(NC(=O)c1ccco1)c1ccc(-c2ccccc2)cc1 (stereo partly drawn)	.	-4%	-2%	-5%	17%	-18%
Cc1cc(NC(=O)c2cc(-c3ccncc3)nc3c(C)cccc23)no1	6%	-6%	1%	?	32µM*	-1%
N#Cc1cc2c(nc1SCc1ccccc1)CCCCC2	.	.	.	.	.	-4%
COc1cccc(-c2cc(C(=O)N3CCCc4ccccc43)no2)c1	-20%	-2%	-6%	?	16µM*	2%
COC1OC(CO)C(OC2OC(C(=O)O)C(OC3OC(COS(=O)(=O)O)C(OC4OC(C(=O)O)C(OC5OC(CO)C(OC6OC(C(=O)O)C(OC7OC(COS(=O)(=O)O)C(OC8OC(C(=O)O)=C[C@H](O)C8OS(=O)(=O)O)C(O)C7NC(C)=O)[C@@H](O)C6O)C(O)C5NC(C)=O)[C@@H](O)C4O)C(O)C3NC(C)=O)[C@@H](O)C2O)C(O)C1NC(C)=O (stereo partly drawn)	-23%	2%	0%	.	.	13%
CN(C)C(=O)c1ccc(-c2nc(Nc3ccccc3)c3ccccc3n2)cc1	-12%	-9%	-7%	20µM*	14%	-5%
O=c1c2c([nH]c3ccccc13)C(=C1CCCC1)CC2	20µM*	?	-9%	-8%	-5%	-14%
N#CCCn1c(=O)c(-c2ccccc2)nc2cnc(Nc3ccccc3)nc21	-7%	?	.	?	10µM*	-17%
COc1ccccc1NC(=O)CN1CCN(c2ccccc2F)CC1	-21%	1%	-1%	12%	25%	-6%
